Mtb bLac sens: beta-lactam sensitization of Mtb H37Rv. 330,000 tested, 0.27% active. M. tuberculosis H37Rv growth with meropenem, percent inhibition. AID 434955. inhibition, % at 25 µM; call rule not given here;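 note: growth measured after seven days incubation then overnight dye step; 0% = bacteria only wells and 100% = bacteria with antibiotic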
CCHFV vOTU inh: blocks the CCHF virus ovarian tumor domain protease; CCHFV vOTU protease, Pep-AMC fluorescence; 370,000 tested, 0.55% active; inhibition, % at 11.5 µM; in the data active = inhibition above about 30%; note: 0% = vehicle wells with enzyme and 100% = no enzyme wells
MazF activator: increases E. coli MazEF RNase cleavage of RNA. activation, % at 20 µM. P0AE70. 350,000 tested, 0.32% active. AID 504720. FAM/BHQ RNA-DNA oligo cleavage fluorescence, 5 h; in the data active = activation above about 50%
Target sequence (P0AE70 whole entry, looked up): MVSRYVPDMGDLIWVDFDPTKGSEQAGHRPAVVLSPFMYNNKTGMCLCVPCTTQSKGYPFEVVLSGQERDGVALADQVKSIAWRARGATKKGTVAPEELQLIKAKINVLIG
SARS 3CLpro inh: SARS-CoV 3CLpro protease inhibition. 290,000 tested, 0.14% active. inhibition, % at 6 µM. P0C6X7. recombinant SARS-CoV 3CLpro, quenched FRET peptide cleavage; in the data active = inhibition above about 12%
RN4220 kill: S. aureus RN4220 growth inhibition; OD600, 16 h; inhibition, % (test concentration not listed); 330,000 tested, 0.33% active; AID 1259311; in the data active = inhibition above about 85%;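 note: plate controls were untreated cells for no effect and reference antibiotic for full effect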
ugtP null kill: growth inhibition of S. aureus ugtP deletion strain. S. aureus RN4220 ugtP deletion, OD600 growth, 16 h. growth inhibition, % (concentration not given with the values). 330,000 tested, 0.54% active; in the data active = growth inhibition above about 68%;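 note: plate controls were untreated wells for no effect and antibiotic for full effect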
Numbers without * were called inactive; ? = inconclusive; · = no result shown. Rows were chosen to be rich in hits. Some 1.3% of all compounds tested hit in one or more screens of this group.

SMILES | Mtb bLac sens | CCHFV vOTU inh | MazF activator | SARS 3CLpro inh | RN4220 kill | ugtP null kill
Cc1ccc2nc(SCC(=O)Nc3ccc4sc(C)nc4c3)c(C#N)cc2c1 | 10.7 | -2.5 | 167.5* | 0.3 | 5.7 | 4.3
COc1ccc(NC(=O)COc2ccc(/C=C/c3cc[n+](C)cc3)cc2OC)cc1 | 2.2 | 4.6 | 24.3 | -6.7 | 1.2 | 2.8
C=CCOc1ccc(C2C(C(=O)c3cccs3)=C(O)C(=O)N2c2nnc(C)s2)cc1 (configuration not stated) | 3.8 | 17.4 | 315.0* | -8.8 | -7.0 | 18.1
Oc1ccc(N=Nc2n[nH]c(-c3ccccc3)n2)cc1 | 9.0 | 1.1 | 1.3 | -1.7 | 6.6 | -10.8
Cn1cccc1CC(=O)NN=Cc1ccc(C(C)(C)C)cc1 | · | · | · | · | 3.4 | 8.6
O=C(/C=C/c1ccccc1)c1cc(Br)ccc(=O)c1O | 98.3 | -0.5 | -7.3 | 0.4 | 99.2* | 98.7*
Cc1ccc(CNC(=O)CN2NS(=O)(=O)c3ccccc3C2=O)cc1 | · | 6.4 | 1.2 | · | · | ·
CCn1cc(C(=O)O)c(=O)c2cc(F)c(N3CCN(C(=S)NC(=O)c4ccc(Br)cc4)CC3)cc21 | ? | -6.2 | 7.1 | -2.5 | · | ·
O=C1/C(=C\c2cc(Br)cc(Br)c2O)SC(=S)N1Cc1ccccc1 | 3.5 | · | -16.4 | 2.1 | 100.5* | 100.1*
CCOc1ccc(C=C2C(=N)N3OC(C)=CC3=NC2=O)cc1OC | · | · | · | · | 4.8 | 6.6
COC12C(COC(N)=O)C3=C(C(=O)C(C)=C(N)C3=O)N1CC1C2N1C (configuration not stated) | 100.1 | 6.2 | -2.5 | -2.3 | 100.0* | 100.3*
CN1CCS/C1=C/C=C1/SC(=S)N(Cc2ccccc2)C1=O | -1.3 | 4.9 | -22.1 | -1.3 | -5.6 | -1.8
O=C(O)CCC(=NNC(=O)c1ccc(-c2ccccc2)cc1)c1ccccc1 | · | · | · | · | 2.3 | 2.0
Cn1c2c(c3ccccc31)CCC2=NO | · | · | · | · | 3.0 | 9.7
O=C(COc1ccc(C=NNS(=O)(=O)c2ccccc2)cc1)NCCc1ccccc1 | · | · | · | · | 7.8 | 1.8
C=CCOC(=O)C1=CC(c2csc3ccccc23)CC(OCCCCO)O1 (configuration not stated) | · | · | · | · | 11.8 | 6.8
CC1CN(C(C)CO)C(=O)Cc2cc(NC(=O)Nc3ccccc3)ccc2OC1CN(C)C(=O)Nc1ccc2c(c1)OCO2 (configuration not stated) | · | · | · | · | 6.8 | 4.2
CCN(CC)CCCNC(=O)c1cc(-c2ccccc2)c(N2CCCCC2)s1 | 9.1 | -9.4 | 34.8 | 3.1 | 4.2 | 87.8*
O=C(Nc1nnc(-c2ccccc2)o1)c1nc2ccccc2s1 | 95.3 | 13.2 | -3.7 | · | 97.9* | 98.1*
Cc1nnc(SCC2=C(C(=O)O)N3C(=O)C(NC(=O)Cn4ncc(Cl)c4C)C3SC2)s1 (configuration not stated) | 10.6 | -3.5 | 6.0 | -0.5 | 99.1* | 98.7*
CC(C)(C)OC(=O)NCCCCC(NC(=O)c1nc[nH]c1C(=O)NCC(=O)OCc1ccccc1)C(=O)OC(C)(C)C (configuration not stated) | · | · | · | · | 6.0 | 7.2
CC(C)(C)CN1C(N)=NCC1Cc1ccc(O)cc1 (configuration not stated) | · | · | · | · | 6.7 | -1.4
CC(=O)C(=NNc1ccccc1)Sc1nnc(CCc2ccccc2)n1-c1ccccc1 | · | · | · | · | 5.6 | 4.2
Cc1ccccc1NC(=O)C1c2cccc[n+]2CC(=O)N1c1c(C)cccc1C (configuration not stated) | -7.3 | -0.8 | 62.9* | -3.2 | 14.2 | -9.6
Cc1cc(OCCCC(=O)NCCc2ccccn2)ccc1Cl | -2.7 | 3.0 | 59.9* | 2.4 | 7.1 | 11.1
SMILES | Mtb bLac sens | CCHFV vOTU inh | MazF activator | SARS 3CLpro inh | RN4220 kill | ugtP null kill
COc1ccc(OCc2n(CC(=O)OC3CC(C)CCC3C(C)C)c3ccccc3[n+]2C)cc1 (configuration not stated) | 97.3 | 9.8 | -0.3 | -5.7 | 100.6* | 100.4*
CC(C)(C)C(=O)NC(=S)NNC(=O)c1ccc(-c2ccccc2)cc1 | 98.2 | · | -7.1 | 1.8 | 91.9* | 88.9
CCOc1cc(/C=C2/C(=N)N3OC(C)=CC3=NC2=O)ccc1OCCOc1ccccc1 | 1.1 | -6.9 | 148.9* | 1.8 | 7.7 | -4.0
O=C(NC(=O)c1ccc(F)cc1)Nc1nc(-c2cccs2)cc(C(F)(F)F)n1 | 1.0 | -1.4 | 93.8* | 0.1 | 1.4 | 4.3
CCc1nnc(NC(=O)CSc2nc3cc4c(cc3cc2CC)OCCO4)s1 | 4.8 | -11.2 | 81.7* | -8.7 | 8.1 | -10.6
CCn1cc(C(=O)O)c(=O)c2cc(F)c(N3CCN(C(=S)NC(=O)c4ccccc4F)CC3)cc21 | 74.8 | -3.5 | 5.7 | -0.6 | 99.1* | 99.3*
O=C(NN=Cc1ccc(O)c(O)c1)NN=Cc1ccc(O)c(O)c1 | · | · | · | · | 16.9 | 1.9
NC(=O)CSc1nc2c(c(=O)n1-c1ccccc1)C1(CCCCC1)Cc1ccccc1-2 | -0.2 | 4.6 | 1.1 | 0.3 | -7.5 | 89.8*

Screens deposited in PubChem BioAssay by several laboratories.
